The source made the active and inactive calls.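 The calls were made as follows, unless noted: active = inhibition of the reporter signal at or above 50%; inactive = inhibition below 50%.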
Legend:
[1] = inhibitors of TNFa-induced NFkB p65 translocation, primary screen, imaging, HUVEC, MLSMR starter and 10KST1 sets (AID 438;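 active = inhibition above 20% together with a positive visual image hit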;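 also: compound added about 3h40 before a 20 min TNFalpha stimulation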;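 as to inhibition: signal is the nuclear over cytoplasmic p65 intensity ratio per well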); conditions: HUVEC TNFa-induced p65 nuclear translocation; cell count: measured here: nuclei count (cytotoxicity indicator), at 2.08 µM; inhibition: at 2 µM, stronger effect = higher value, 0% TNFa-plus-vehicle, 100% no-TNFa wells
[2] = inhibitors of mutant huntingtin aggregation, primary screen, imaging, exon1htt(103Q)mCFP cells, high-content imaging (AID 483;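 active = visual image review flags a hit and inhibition of aggregation exceeds 20%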;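 also: compound exposure lasted 3 days before fixation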;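 as to nuclei count: percent of the per-plate median nuclei count of sample wells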); conditions: exon1htt(103Q)mCFP cell line, aggregate imaging, at 2 µM; inhibition of aggregation: stronger effect = higher value; nuclei count: measured here: cell count, toxicity
[3] = inhibitors of E-selectin induction by TNFa, primary screen, imaging, HUVEC, immunofluorescence, MLSMR starter and 10KST1 sets (AID 487;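 active = visually confirmed hit in the image check and inhibition above 20%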;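 as to inhibition: signal is fraction of cell area covered by stained E-selectin grains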;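 as to nuclei count: 100% = median nuclei count of all wells on the same plate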); conditions: HUVEC TNFalpha-induced E-selectin immunofluorescence imaging, at 2 µM; inhibition: stronger effect = higher value; nuclei count: measured here: cell number, toxicity
[4] = molecular target: Voltage-gated potassium channel subunit beta-2 (Rattus norvegicus) (UniProt P62483); experiment: KvBeta enzyme negative modulators, primary screen, biochemical, NADPH fluorescence (AID 622;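 active = fluorescence slope higher than the sample average by over 3 SD, cut at about -0.22 in these data, passing the limit was not always enough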;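 also: slope of raw intensity against log time taken from 70 to 1610 s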); conditions: recombinant KvBeta, 4-cyanobenzaldehyde reduction, at 10 µM, stronger effect = higher value
Chain of Voltage-gated potassium channel subunit beta-2 (Rattus norvegicus) (P62483 whole entry, looked up): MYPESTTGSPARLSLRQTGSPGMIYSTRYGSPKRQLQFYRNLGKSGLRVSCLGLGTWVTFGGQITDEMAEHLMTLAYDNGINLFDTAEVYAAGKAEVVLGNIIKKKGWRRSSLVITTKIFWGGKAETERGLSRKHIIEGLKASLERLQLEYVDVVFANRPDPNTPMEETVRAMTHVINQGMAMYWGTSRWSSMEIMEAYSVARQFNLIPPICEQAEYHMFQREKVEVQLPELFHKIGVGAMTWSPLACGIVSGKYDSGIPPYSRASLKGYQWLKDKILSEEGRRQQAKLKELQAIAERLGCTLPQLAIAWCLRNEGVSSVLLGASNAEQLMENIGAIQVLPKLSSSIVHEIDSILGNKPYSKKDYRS

[5] = molecular target: Voltage-gated potassium channel subunit beta-2 (Rattus norvegicus) (UniProt P62483); experiment: KvBeta positive modulators, primary screen, biochemical, NADPH fluorescence (AID 623;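 active = NADPH fluorescence slope more negative than the mean of all samples by about 3 SD, 99.7% confidence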;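 also: fluorescence intensity change per second fitted from 20 to 320 s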); conditions: Recombinant KvBeta, NADPH fluorescence decrease slope, 10 min; at 10 µM; stronger effect = lower value
[6] = molecular target: Alpha-2C adrenergic receptor (Homo sapiens) (UniProt P18825); experiment: modulators of alpha2C/GIRK thallium flux, primary screen, cell-based, HEK293 alpha2C/GIRK1/2 (AID 624;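 active = fluorescence slope after compound addition differing from the mean of all screened samples at 99.7% confidence, in either direction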;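 also: slope of fluorescence ratio to pre-addition baseline per second over 15 to 24 s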); conditions: thallium flux BTC fluorescence, at 10 µM, actives lie on both sides
Chain of Alpha-2C adrenergic receptor (Homo sapiens) (P18825 whole entry, looked up): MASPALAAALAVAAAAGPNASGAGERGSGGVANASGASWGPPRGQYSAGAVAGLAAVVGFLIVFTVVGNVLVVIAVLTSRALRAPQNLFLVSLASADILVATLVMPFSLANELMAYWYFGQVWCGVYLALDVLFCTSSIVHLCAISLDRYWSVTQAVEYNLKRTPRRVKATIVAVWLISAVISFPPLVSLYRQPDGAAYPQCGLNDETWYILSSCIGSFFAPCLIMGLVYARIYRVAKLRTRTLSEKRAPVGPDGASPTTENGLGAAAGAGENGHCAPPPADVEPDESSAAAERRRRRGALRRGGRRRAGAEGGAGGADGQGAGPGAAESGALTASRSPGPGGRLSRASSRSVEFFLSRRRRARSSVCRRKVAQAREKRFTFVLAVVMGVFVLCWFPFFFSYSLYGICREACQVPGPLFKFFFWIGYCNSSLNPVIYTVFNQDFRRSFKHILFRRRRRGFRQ

[7] = inhibitors of Sendai virus-induced IRF3 signaling, primary screen, TLR/RLR signaling modifier project, cell-based, Sendai virus stimulus, luciferase, 10K MLSCN set (AID 602276;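 active = inhibition at or above 50% at 10 µM; inactive = inhibition below 50%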;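 also: firefly luciferase from ISG56 promoter only with Renilla not read in this screen; 0% = Sendai virus plus DMSO and 100% = medium plus DMSO without virus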); conditions: HEK293 RL24 IRF3 luciferase reporter, at 10 µM, stronger effect = higher value
[8] = inhibitors of poly I:C-induced TLR3 signaling, primary screen, cell-based, poly I:C stimulus, luciferase, 10K MLSCN set (AID 602277); conditions: HEK293-TLR3 RL24 IRF3 luciferase reporter, at 10 µM, stronger effect = higher value

Structure (SMILES) | cell count [1] | inhibition [1] | inhibition of aggregation [2] | nuclei count [2] [%] | inhibition [3] | nuclei count [3] [%] | fluorescence slope [4] | NADPH fluorescence slope [5] | slope [6] | inhibition [7] | inhibition [8]
CCOC(=O)c1c(C)[nH]c(C(=O)CSc2nc3ccccc3o2)c1C | 479 | 10.6% (inactive) | -23.1% (inactive) | 107 | 28.7% (inactive) | 94.5 | -0.3 (inactive) | 1.8e-05 (inactive) | 0.00682 (inactive) | -1.31% (inactive) | 0.358% (inactive)
Cc1ccccc1NC(=O)CN1CCC(NC(=O)Nc2ccccc2)CC1 | 516 | -1.9% (inactive) | 25.9% (inactive) | 68 | -121% (inactive) | 93 | -0.292 (inactive) | -4.8e-05 (inactive) | 0.00566 (inactive) | 9.37% (inactive) | 9.34% (inactive)
CCOC(=O)C1=C(CS(=O)(=O)c2ccc(F)c(C)c2)NC(=O)NC1c1ccc(O)c(O)c1 (stereo not drawn) | 619 | -0.8% (inactive) | 8.1% (inactive) | 112 | -35.7% (inactive) | 116 | -0.576 (inactive) | -2.4e-05 (inactive) | 0.00703 (inactive) | -1.61% (inactive) | 5.18% (inactive)
Nc1nc2ccccc2n1C(=O)CCc1ccccc1 | 663 | -1.2% (inactive) | -11.5% (inactive) | 69 | -36.3% (inactive) | 125 | -0.396 (inactive) | -3.8e-05 (inactive) | 0.0047 (inactive) | -24.1% (inactive) | -73.1% (inactive)
Cc1nnc(SCC(=O)Nc2cc(C(F)(F)F)ccc2N2CCOCC2)o1 | 271 | 0.2% (inactive) | 16.1% (inactive) | 99.1 | -2.6% (inactive) | 95.1 | -0.379 (inactive) | -3.9e-07 (inactive) | 0.00303 (inactive) | 10.8% (inactive) | 32.5% (inactive)
CC(C)CSc1nc2ccccc2n1CC(N)=O | 314 | 3% (inactive) | -6.3% (inactive) | 109 | 33.6% (inactive) | 107 | -0.362 (inactive) | -4.7e-05 (inactive) | 0.00549 (inactive) | 13.3% (inactive) | 15.2% (inactive)
CCc1nnc(SCC(=O)NC2CCCCC2)nc1CC | 774 | -14.3% (inactive) | 11.4% (inactive) | 105 | -62.4% (inactive) | 103 | -0.536 (inactive) | 2e-06 (inactive) | 0.00672 (inactive) | -5.14% (inactive) | 5.98% (inactive)
CCOc1ccccc1-n1c(SCC(=O)NC(C)CC)nnc1-c1ccoc1C (stereo not drawn) | 608 | -2.4% (inactive) | -1.9% (inactive) | 105 | -47.9% (inactive) | 121 | -0.439 (inactive) | -3.6e-05 (inactive) | 0.00423 (inactive) | 18.6% (inactive) | 17.4% (inactive)
O=C(NC1CCCC1)c1ccc2nc[nH]c2c1 | 427 | 10.2% (inactive) | 0.8% (inactive) | 101 | -41.4% (inactive) | 114 | -0.62 (inactive) | -3.9e-06 (inactive) | 0.00786 (inactive) | 9.91% (inactive) | 13.1% (inactive)
CCc1ccc(NC(=O)CS(=O)CC(=O)NCC2OCCc3ccccc32)cc1 (stereo not drawn) | 698 | -4.5% (inactive) | 6.4% (inactive) | 102 | -119% (inactive) | 114 | -0.415 (inactive) | -3.6e-05 (inactive) | 0.00515 (inactive) | 9.39% (inactive) | 13.4% (inactive)
CCOC(=O)N1CCN(CC(O)COc2ccccc2C(C)CC)CC1 (stereo not drawn) | 631 | -12.4% (inactive) | 0.6% (inactive) | 100 | -35.9% (inactive) | 122 | -0.612 (inactive) | -1.6e-05 (inactive) | 0.00663 (inactive) | 10.8% (inactive) | 35.4% (inactive)
CC(C)(C)SCCNC(=O)CN1C(=O)c2ccccc2S1(=O)=O | 625 | -4.2% (inactive) | -13.2% (inactive) | 97.6 | -29.7% (inactive) | 106 | -0.499 (inactive) | -8.2e-06 (inactive) | 0.00704 (inactive) | 3.26% (inactive) | -7.98% (inactive)
CCOC(=O)c1[nH]nc(N)c1NC(=O)c1ccc(Cl)cc1Cl | 554 | -4.9% (inactive) | 3.8% (inactive) | 99.2 | -238% (inactive) | 134 | -0.456 (inactive) | 8.2e-05 (inactive) | 0.00589 (inactive) | -16.4% (inactive) | -22.5% (inactive)
COC(=O)Nc1nnc(CCc2ccccc2)s1 | 547 | 3.2% (inactive) | 2.7% (inactive) | 107 | -51.8% (inactive) | 113 | -0.509 (inactive) | -4.7e-05 (inactive) | 0.00467 (inactive) | 12.3% (inactive) | 2.62% (inactive)
COc1cc(OC)cc(C(=O)N2c3ccc(F)cc3CCC2C)c1 (stereo not drawn) | 282 | -4.7% (inactive) | 19% (inactive) | 83.6 | -85.9% (inactive) | 103 | -0.524 (inactive) | -4.4e-05 (inactive) | 0.0061 (inactive) | 12.9% (inactive) | 21.8% (inactive)
CC(C)COC(=O)N(C)c1ccc(C(O)(C(F)(F)F)C(F)(F)F)cc1 | 744 | -12.4% (inactive) | -7.8% (inactive) | 116 | -56.8% (inactive) | 112 | -0.618 (inactive) | -4.8e-06 (inactive) | 0.00749 (inactive) | -9.85% (inactive) | -5.85% (inactive)
CCOC(=O)C(NC(=O)Nc1ccccc1)(OCC)C(F)(F)F (stereo not drawn) | 517 | -2.4% (inactive) | -2.5% (inactive) | 97.9 | 25% (inactive) | 89.1 | -0.639 (inactive) | 1.8e-05 (inactive) | 0.0106 (inactive) | 16.5% (inactive) | 30.2% (inactive)
CC1CCCCC1NC(=O)c1nn(C)c(=O)c2ccccc12 (stereo not drawn) | 361 | 0.7% (inactive) | 0.4% (inactive) | 105 | 13.7% (inactive) | 88.6 | -0.621 (inactive) | 1.8e-06 (inactive) | 0.00592 (inactive) | -1.74% (inactive) | 2.78% (inactive)
O=C(c1ccco1)N1CCN(C(=O)c2sccc2-c2ccccc2)CC1 | 310 | 20.7% (inactive) | 7.1% (inactive) | 90 | -74.7% (inactive) | 115 | -0.581 (inactive) | 2.3e-06 (inactive) | 0.0052 (inactive) | -5.94% (inactive) | 4.34% (inactive)
COC(=O)C1=C(C)n2nnnc2NC1c1ccc(Cl)cc1 (stereo not drawn) | 340 | 3.6% (inactive) | -8.8% (inactive) | 99.4 | -119% (inactive) | 80.4 | -0.367 (inactive) | 1.8e-05 (inactive) | 0.00153 (inactive) | 2.58% (inactive) | 10.6% (inactive)
Cc1ccc(Cn2c(NCCc3ccccc3)nc3c2c(=O)n(C)c(=O)n3C)cc1 | 368 | 6.8% (inactive) | 6.1% (inactive) | 98.7 | -203% (inactive) | 108 | -0.597 (inactive) | -6.3e-06 (inactive) | 0.00517 (inactive) | 34.6% (inactive) | 29.6% (inactive)
CC1NC(=O)NC1CCCCCC(=O)NCCc1ccccc1 (stereo not drawn) | 391 | 7.3% (inactive) | 7.5% (inactive) | 110 | -86.2% (inactive) | 113 | -0.441 (inactive) | -1.4e-05 (inactive) | 0.006 (inactive) | 5.75% (inactive) | 15.3% (inactive)
Cc1c(C(=O)OCc2ccccc2)[nH]c2c1C(=O)CC(c1ccco1)C2 (stereo not drawn) | 721 | 12.7% (inactive) | -170% (inactive) | 3.7 | -63.1% (inactive) | 107 | -0.569 (inactive) | -1.8e-05 (inactive) | 0.00645 (inactive) | 45.4% (inactive) | 80.4% (active)
c1ccc(-n2ncc3c(NC4CCCCCC4)ncnc32)cc1 | 691 | -0.3% (inactive) | 3.1% (inactive) | 115 | -56.3% (inactive) | 122 | -0.547 (inactive) | -1.1e-06 (inactive) | 0.007 (inactive) | -49.7% (inactive) | -136% (inactive)
CNC(=O)c1ccc(N(Cc2ccccc2C)S(C)(=O)=O)cc1 | 710 | -2.6% (inactive) | 0.9% (inactive) | 117 | -40.6% (inactive) | 116 | -0.636 (inactive) | -4.1e-05 (inactive) | 0.00383 (inactive) | 11.8% (inactive) | 11.4% (inactive)
O=C1N2c3ccccc3CCc3cccc(c32)C1(O)C(F)(F)F (stereo not drawn) | 747 | 4.7% (inactive) | 0.2% (inactive) | 82.6 | -28% (inactive) | 86.8 | -0.641 (inactive) | 1.4e-06 (inactive) | 0.00675 (inactive) | 17.9% (inactive) | 12.7% (inactive)
COc1ccc(NC(=O)CS(=O)CC(=O)Nc2cc(Cl)ccc2OC)cc1 (stereo not drawn) | 485 | 10.5% (inactive) | 5.3% (inactive) | 71.7 | -34.6% (inactive) | 96 | -0.362 (inactive) | -6.2e-05 (inactive) | 0.00691 (inactive) | 13.1% (inactive) | 28.4% (inactive)
COc1ccc2[nH]c(C)c(CCN3C(=O)OC(C)(C)C3(C)O)c2c1 (stereo not drawn) | 754 | -4% (inactive) | -15.3% (inactive) | 97.3 | -2.5% (inactive) | 111 | -0.561 (inactive) | -4.3e-05 (inactive) | 0.00701 (inactive) | 6.33% (inactive) | 23.6% (inactive)
